# Screens as filed in PubChem BioAssay.
# Only some compounds are listed: those with a hit (about 1.1% of all), similar ones and a draw of the others.
# Anesthetic bind = qHTS Assay for Identification of Novel General Anesthetics; Ferritin light chain (Equus caballus), P02791; apoferritin/1-aminoanthracene competitive binding, fluorescence; Potency, µM (highest dose often 77.5 µM), inactives show top-dose activity change, negative = displacement, actives largely listed as inhibitors; 350,000 tested, 0.074% active; AID 485281, 2010; also: % is scaled to controls: 0 for no effect and ±100 for the full control effect; nearly all actives have a fitted effect of over 20% in size
# Target sequence (P02791 2-175 limits assumed): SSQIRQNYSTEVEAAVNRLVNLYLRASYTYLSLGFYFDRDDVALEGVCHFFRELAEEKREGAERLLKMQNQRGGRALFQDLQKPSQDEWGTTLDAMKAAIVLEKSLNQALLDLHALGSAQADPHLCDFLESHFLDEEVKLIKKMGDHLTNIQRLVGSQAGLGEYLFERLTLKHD
#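 Apoferritin-based anesthetic binding model; compound displacement of fluorescent 1-AMA measured as endpoint fluorescence after 10 minutes at room temperature, scaled to free-ligand and complex controls.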
# 12-LOX inh = Primary qHTS assay for inhibitors of human arachidonate 12S-lipoxygenase (ALOX12): Round 2 | Polyunsaturated fatty acid lipoxygenase ALOX12 (Homo sapiens), P18054 | purified 12hLO, xylenol orange hydroperoxide absorbance | Potency, µM (series often up to 108 µM), for inactives: at the top dose activity change, negative = inhibition, usual class: inhibitors | 580,000 tested, 1.1% active | AID 1671190, 2021; also: % is scaled to controls: 0 for no effect and ±100 for the full control effect
#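 Purified human 12hLO at 150 nM in 25 mM Hepes, 0.01% Triton X-100, pH 7.0, preincubated 15 min at room temperature with compound. Reaction started with 40 uM arachidonic acid, 30 min at room temperature. Hydroperoxide measured by Fe-xylenol orange, 573/405 nm absorbance ratio.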
# Chronic BCR inh = qHTS Assay to Find Inhibitors of Chronic Active B-Cell Receptor Signaling; ABC-DLBCL IkBa-CBG/CBR reporter, luminescence ratio, 4 h; Potency, µM (series often up to 46.1 µM), for the others: at the highest dose activity change, negative = inhibition, most hits filed as inhibitors; 340,000 tested, 0.05% active; active = well fitted inhibition curve with a large enough effect in the signal ratio, with a control signal flat, not every such curve was filed as active; inconclusive = small, poorly fitted or top-dose-only effect, or effect the other way, or a change in a side signal; the % refers to the signal ratio;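 also: plate controls were basal doxycycline-induced cells for no effect and cells given 10 µM MG132 for full effect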
#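 TMD8 human ABC-DLBCL cells with doxycycline-inducible IκBα–green luciferase fusion and unfused red luciferase, in 0.5% FBS medium; compounds up to 46 uM, 4 h at 37C. Green/red luminescence ratio, filter-overlap corrected, fitted to concentration-response curves.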
# GRP78 ERSR act = qHTS for Inducers of the Endoplasmic Reticulum Stress Response (ERSR) in Human Glioma: qHTS. U87-MG GRP78 promoter luciferase reporter, 16 h. Potency, µM, inactives show top-dose activation, actives largely listed as activators. 420,000 tested, 0.02% active. AID 602332, 2012; also: series mostly up to about 76 µM; % of control where 0% means no effect; nearly all actives have a fitted effect of over 35% in size
#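 Stably transfected U87-MG human glioma cells carrying a GRP78-based luminescent sensor were seeded at 1000 cells/well, pin-dosed with compounds and incubated 16 h. Luciferase reagent was then added, and end-point luminescence was read after 10 min at room temperature.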
# The depositor's hits bear a star; ? = inconclusive; / = not tested or not shown; ! = not confirmed by another sample. Unless noted, calls follow the shape of the dose curve; as a rule, active = well fitted curve in the direction sought with a large enough effect; inconclusive = small, poorly fitted or top-dose-only effect, or another doubt; inactive = no such curve, though single readings can be large; an effect the other way counts as inactive or inconclusive. Potency is read from the fitted curve at half-maximal effect.
SMILES,Anesthetic bind,12-LOX inh,Chronic BCR inh,GRP78 ERSR act
N#Cc1ccc(Oc2cccc3ccccc23)cc1C#N,/,-7%,/,/
CN(C)CCCNc1oc(/C=C/c2cccs2)nc1C#N,/,-27%,/,/
CC(NC(=O)COC(=O)Cc1ccsc1)C1CC2CCC1C2 (configuration not stated),16µM*,0%,0%,-2%
CCN(Cc1cccc(F)c1)C(=O)c1cc(-c2ccncc2)nc2ccccc12,/,1%,/,/
CCOc1ccc(CCN2C(=S)N([C@@H](CC(C)C)CN3CCCC3CN3C(=S)NC[C@@H]3CC(C)C)C[C@@H]2CC(C)C)cc1 (some centres not stated),/,?,/,-1%
CCc1cc(-c2n[nH]c(C)c2-c2ccccc2Cl)c(O)cc1OC,-20%,40µM*,?,-16%
CC(C)c1nnc2ccc(N3CCC(C(=O)Nc4ccc5c(c4)OCO5)CC3)nn12,/,11%,/,/
Cc1ccc(-c2nc(S(=O)(=O)c3ccc(C)cc3)c(SCC(=O)c3ccccc3)o2)cc1,-8%,-1%,/,-4%
S=C(NCCc1ccc(Cl)cc1Cl)NC1CCCCC1,/,18µM*,/,/
COc1cc(C(=O)NC(=S)Nc2ccc3ccccc3c2)cc(OC)c1OC,/,18µM*,/,3%
CCCN1CCC(=O)N(CCSc2ccccc2)CC1,-3%,-3%,12%,-3%
CCCCCn1nc(C(=O)OCCOc2cccc(C)c2)c2ccccc2c1=O,/,2%,/,/
CCOC(=O)c1ccc(N2CSC3=C(C#N)C(c4cccs4)CC(=O)N3C2)cc1 (configuration not stated),-22%,18µM*,1%,-4%
CSC1=N/C(=C\c2ccc(-c3ccc(Cl)cc3)o2)C(=O)S1,/,25µM*,/,/
CCN(CCCNC(=O)C(C)C)c1ccccc1,/,-12%,/,/
CCOc1cc2c(cc1NC(=O)c1cc(C)ccc1OC)OC(C)C2 (configuration not stated),/,9%,/,/
Cc1cccnc1NC(=S)Nc1ncccc1C,1%,-12%,?,-2%
Cc1cc(Br)cc2c1N(Cc1ccccc1OC(C)C)C(=O)C2=O,?,4.5µM*!,/,/
CNC(=O)c1ccc(-c2nc(CN3CCN(C(=O)Nc4cccc(Cl)c4)CC3)c(C)o2)cc1,/,38%,/,/
Cc1[nH]c2ccccc2c1/C=N/NC(N)=S,-2%,11%,0%,-1%
O=C(C1CCCN(Cc2cccc3ccccc23)C1)N1CCCCC1 (configuration not stated),/,0.45µM*,/,/
COc1cccc(C(c2sc3nc(C)nn3c2O)N2CCc3ccccc3C2)c1 (configuration not stated),2%,32µM*,1%,-5%
Cc1nn2c(c1-c1ccccc1-c1ccccc1)N(CCC(C)C)CCC2,/,40µM*,/,/
NNC(=S)Nc1ccc(Cl)cc1,-11%,?,?,-1%
Cc1ccc2oc(C(=O)NCC(c3cccs3)N3CCOCC3)c(C)c2c1 (configuration not stated),/,-5%,/,/
SMILES,Anesthetic bind,12-LOX inh,Chronic BCR inh,GRP78 ERSR act
O=C(Nc1ccc2[nH]cc(C(C(=O)O)N3CCCC3)c2c1)c1ccccc1 (configuration not stated),/,-22%,/,/
CN(CCCCOc1ccc(F)cc1)Cc1ccccc1,-15%,1.1µM*,2%,2%
CCCCN(Cc1ccccc1)c1ccc(C(=O)O)cc1NS(=O)(=O)c1ccc(C)c(C)c1,/,8.9µM*,/,/
N#Cc1ccc2c(=O)n(-c3ccccc3)sc2c1,/,0.45µM*,/,-2%
CCCOc1ccc(/C=C2/C(=O)ON=C2C)cc1Cl,0%,5.6µM*,-5%,1%
Cc1ncsc1CN1CC(Oc2cccc(C(=O)N3CCOCC3)c2)C1,/,29%,/,/
CS(=O)(=O)c1ccc(C2=C(c3ccccc3)C(=O)OC2)cc1,4%,-1%,/,-3%
CCOc1ccc(Cn2c(Oc3ccc(F)cc3)nc3c2c(=O)n(C)c(=O)n3C)cc1OCC,/,10%,/,/
Cn1c(=S)c2[nH]c(SCCN3CCCC3)nc2n(C)c1=O,0%,-16%,11µM*,-3%
Cc1noc(C)c1-c1cc(Nc2ccccc2)ncn1,/,?,/,-1%
C=CCN(CC=C)C(=S)NC(=O)c1ccc(OC)cc1,-7%,-17%,?,3%
CCCN(CCC)S(=O)(=O)c1ccc(NC(=O)Cn2cnc3c2c(=O)n(C)c(=O)n3C)cc1,/,4%,/,/
COc1ccc(Cc2c(-c3ccc(F)cc3)nc3ccc(Cl)cn23)c(C)c1,/,28µM*,/,6%
